Assay outcomes as filed in PubChem.
Sampled rows, rich in hits. Any-hit rate of the full collection: about 19%.
DT40 TDP1 no CPT: qHTS for Inhibitors of human tyrosyl-DNA phosphodiesterase 1 (TDP1): qHTS in cells in absence of CPT | DT40 Tdp1-/- hTDP1 cells, no CPT, ATP luminescence, 48 h | Potency, µM (highest dose often 46.2 µM), inactives show top-dose activity change, negative = growth inhibition, actives largely listed as inhibitors | hit rate 15% among 420,000 | AID 686978, 2013; also: potency is read from the fitted curve at half-maximal effect; % is scaled to controls: 0 for no effect and ±100 for the full control effect; nearly all actives have a fitted effect of over 55% in size
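Luminescent ATP content (CellTiter-Glo) served as the growth readout. Knockout chicken DT40 cells expressing human TDP1 were exposed to compounds without camptothecin for a minimum 48 hr at 37 °C.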
IL-1B inflam inh: qHTS for Inhibitors of Inflammasome Signaling: IL-1-beta AlphaLISA Primary Screen; hit rate 4.7% among 360,000; activity change, % at 57.5 µM; THP-1 LPS/ATP IL-1B secretion, AlphaLISA, 16 h; active compounds read low; in the data active = activity change below about -50%; inconclusive = mostly about -30% to -49%; also: % is scaled to controls: 0 for no effect and ±100 for the full control effect
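Secreted IL-1B measured by AlphaLISA bead assay after 16 h compound exposure of THP-1 cells; compounds (final up to 57.5 uM) added 1 h before LPS (250 ng/mL) and ATP (1.25 mM) stimulation; lower signal means less secretion.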
BCR signal inh: qHTS Assay to Find Inhibitors of Chronic Active B-Cell Receptor Signaling. ABC-DLBCL IkBa-CBG/CBR reporter, luminescence ratio, 4 h. Potency, µM (doses to about 46.1 µM), for the others: at the highest dose activity change, negative = inhibition, actives largely listed as inhibitors. hit rate 0.05% among 340,000. AID 493014, 2011; active = well fitted inhibition curve with a large enough effect in the signal ratio, with a control signal flat, not every such curve was filed as active; inconclusive = small, poorly fitted or top-dose-only effect, or effect the other way, or a change in a side signal; the % refers to the signal ratio;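 also: potency is read from the fitted curve at half-maximal effect; plate controls were basal doxycycline-induced cells for no effect and cells given 10 µM MG132 for full effect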
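Compounds up to 46 uM were incubated four hours with TMD8 cells whose green CBG68 luciferase is fused to IkappaBalpha; red CBR luminescence normalised the signal, and concentration-effect curves were fitted to fusion, red and ratio data.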
MCF10A rereplic: A quantitative high throughput screen for small molecules that induce DNA re-replication in MCF 10a normal breast cells; Potency, µM (series often up to 46.1 µM), for inactives: top-dose activity, positive = re-replication, usual class: activators; hit rate 2.9% among 350,000; AID 624296, 2012; MCF 10A DNA re-replication, Hoechst nuclear intensity, 48 h; also: potency is read from the fitted curve at half-maximal effect; % of control where 0% means no effect; nearly all actives have a fitted effect of over 50% in size
SW480 rereplic: A quantitative high throughput screen for small molecules that induce DNA re-replication in SW480 colon adenocarcinoma cells | SW480 DNA re-replication, Hoechst DNA content imaging, 48 h | Potency, µM (top dose mostly 46.1 µM), for the others: top-dose re-replication activation, hits mostly activators | hit rate 1.8% among 340,000 | AID 624297, 2012; also: potency is read from the fitted curve at half-maximal effect; % of control where 0% means no effect; nearly all actives have a fitted effect of over 55% in size
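Quantitative HTS format with DMSO vehicle controls; 48 hr drug incubation at 37 C, then 40 min Hoechst staining and scanning imager measurement at 405 nm excitation.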
TDP1 cell CPT: qHTS for Inhibitors of human tyrosyl-DNA phosphodiesterase 1 (TDP1): qHTS in cells in presence of CPT. chicken DT40 Tdp1-/-;hTDP1 cells + 20 nM CPT, ATP luminescence, 48 h. Potency, µM (top dose mostly 46.2 µM), for inactives: top-dose activity change, negative = growth inhibition, hits mostly inhibitors. hit rate 12% among 420,000; also: potency is read from the fitted curve at half-maximal effect; % is scaled to controls: 0 for no effect and ±100 for the full control effect; nearly all actives have a fitted effect of over 55% in size
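Chicken DT40 Tdp1-/- cells complemented with human TDP1, 400 cells/well, exposed to compounds plus 20 nM camptothecin for at least 48 h at 37 C; viability read as ATP content by CellTiter-Glo luminescence.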
Numbers without * were called inactive; ? = inconclusive; / = no result given; [ ] = another dose, or the depositor's remark. Unless noted, calls follow the shape of the dose curve; as a rule, active = well fitted curve in the direction sought with a large enough effect; inconclusive = small, poorly fitted or top-dose-only effect, or another doubt; inactive = no such curve, though single readings can be large; an effect the other way counts as inactive or inconclusive.

SMILES	DT40 TDP1 no CPT	IL-1B inflam inh	BCR signal inh	MCF10A rereplic	SW480 rereplic	TDP1 cell CPT
COc1ccc(CNC(=O)COC(=O)c2ccc(OCC3CCCO3)cc2)cc1 (centres undefined)	?	31.4	-0.3%	8.1%	?	?
Cc1ccc(C(c2sc3nc(-c4ccco4)nn3c2O)N2CCC3(CC2)OCCO3)cc1 (centres undefined)	7.4%	/	-24.7%	/	/	-1.3%
CCOC(=O)c1c(C)oc2nc(C)nc(NCc3ccc(F)cc3)c12	16.4µM*	/	/	/	/	?
O=C(Cc1cccs1)NCCS(=O)(=O)N1CCN(c2ccccc2F)CC1	5.8µM*	6.6	-18.1%	16.4µM*	23.1µM*	7.31µM*
CCN(c1ccccc1)S(=O)(=O)c1ccc(OC)c(NC(=O)c2cc(F)c(F)c(F)c2F)c1	-17.2%	-8.2	5.9%	15.8%	-14.3%	-25.0%
CC(C)(C)NC(=O)CSc1nsc(SCC(=O)NC(C)(C)C)c1C#N	16.4µM*	12.8	-9.0%	12.7%	0.2%	23.1µM*
CC1(Cn2ccnn2)[C@H](C(=O)O)N2C(=O)C[C@H]2S1(=O)=O (some centres undefined)	/	/	/	4.8%	-4.7%	/
COc1cc(=O)n2c(c1C(=O)N(C)Cc1nonc1C)CCN(Cc1ccc(F)cc1)CC2	-14.9%	/	/	/	/	5.6%[9.04 µM]
CN(c1ccc(-c2csc(NC(=O)CCCc3nc4ccccc4c(=O)[nH]3)n2)cc1)S(C)(=O)=O	8.2µM*	26.3	/	/	/	20.6µM*
COc1ccccc1OCCn1cc(/C=C(\C#N)C(=O)NCc2ccco2)c2ccccc21	-25.7%	0.0	-12.7%	13.5%	-63.5%	-15.4%
CN1/C(=C\C(=O)c2cccnc2)C(C)(C)c2ccccc21	?	13.7	?	16.4%	?	-63.9%
C=C(C)COc1ccc(-c2[nH]ncc2-c2ccc(OC)c(OC)c2)c(O)c1	1.64µM*	-19.3	-10.9%	5.17µM*	2.91µM*	1.46µM*
CCC(CC)C(=O)Nc1nnc(S(=O)(=O)Nc2ccccc2C)s1	-26.4%	0.0	-0.5%	-10.2%	9.4%	-0.6%
CC1CCCCN1C(=O)c1cc2ccccc2cc1O (centres undefined)	?	-26.8	1.4%	-18.5%	-20.6%	-27.7%
Cc1ccc(-n2nc(C(=O)NC(C)C)c(=O)n(C)c2=O)cc1	-14.7%	/	/	/	/	-15.8%
Cc1cc(NC(=O)CN2C(=O)CSc3ccc(S(=O)(=O)N(C)C)cc32)ccc1Br	20.6µM*	/	/	/	/	?
COc1ccc(-c2c[n+](CC(=O)c3cccs3)c3n2CCC3)cc1	16.4µM*	-29.3	-0.1%	0.9%	-9.1%	25.9µM*
COc1cccc(NC(=O)CSCc2cc(=O)c3ccc(C)c(C)c3[nH]2)c1	-18.2%	/	/	/	/	-2.4%
CCCCNC(=O)C1(C)CCN1C(=O)c1oc2ccccc2c1C (centres undefined)	?	90.7	/	/	/	?
CN=c1scc(-c2ccc([N+](=O)[O-])cc2)n1/N=C/c1ccco1	-10.5%	-9.6	0.9%	-8.3%	-3.2%	11.3%
Cc1ccc(C(=O)NC(=S)/C=C2\N(C)c3ccccc3C2(C)C)cc1	3.66µM*	-16.6	?	?	14.5%	8.2µM*
CCN(CC)C1CC(=O)N(c2cccc(C)c2)C1=O (centres undefined)	/	/	0.3%	/	/	/
COC(=O)COc1ccc(Cl)cc1C1Nc2ccccc2C(=O)N1c1ccc(OC)cc1 (centres undefined)	-18.4%	25.9	-14.4%	4.1%	7.4%	-19.6%
Cc1nn(C)c2c1c(C(F)(F)F)cc(=O)n2C(C)C(=O)N1CCN(c2ccccc2)CC1 (centres undefined)	?	/	/	/	/	23.1µM*
O=C(Nc1ccc(NC(=S)NC(=O)C(c2ccccc2)c2ccccc2)cc1)c1ccccc1	14.6µM*	?	/	?	?	?
SMILES	DT40 TDP1 no CPT	IL-1B inflam inh	BCR signal inh	MCF10A rereplic	SW480 rereplic	TDP1 cell CPT
OCCN(CCO)CC(O)COCCC12CC3CC(CC(C3)C1)C2 (centres undefined)	20.6µM*	-29.3	?	22.7%	-0.6%	?
CCC(=O)c1c[nH]c(C(=O)NCCCN2CCOCC2)c1	-2.1%	15.4	-0.1%	-2.5%	-3.8%	5.4%
Cc1ccc(-c2noc(CCC(=O)Nc3ccc4c(c3)OCO4)n2)cc1	?	-0.6	1.9%	?	12.0%	?
COc1ccc2nc(N=Nc3ccc(N(C)C)cc3)sc2c1	?	-10.3	?	-0.9%	1.6%	16.4µM*
Cc1cc(C(=O)C(=O)N(C)C)c(C)n1-c1ccc([N+](=O)[O-])cc1	-24.7%	0.0	?	-4.0%	-10.2%	-19.7%
COc1ccccc1C(CC(=O)Nc1ccc(Cl)cc1)c1ccc(OC(C)C)cc1 (centres undefined)	?	-5.6	10.4%	-2.9%	-2.3%	16.4µM*
CC(C)c1ccc(S(=O)(=O)c2cc3cc(Br)ccc3oc2=O)cc1	?	8.1	?	8.2µM*	0.0%	-14.8%
COc1ccc(C2/C(=C(/O)c3ccc(C)cc3)C(=O)C(=O)N2C)c(OC)c1 (centres undefined)	-20.4%	-2.9	0.3%	0.1%	-0.7%	-2.6%
Cc1ccc2[nH]c(=O)c(CN(CCCN(C)C)C(=S)NCCc3ccccc3)cc2c1	?	-67.5*	?	-0.6%	22.0%	?
O=C(CN1CCOCC1)Nc1nc2ccc(Cl)cc2s1	-29.0%	-12.4	?	0.6%	3.2%	-12.6%
CC(C)C[C@@H](CN1CCC[C@H]1CN1C(=O)C(=O)NC[C@@H]1Cc1ccc(O)cc1)N1C[C@H](Cc2ccccc2)N(CC2CCCCC2)C(=O)C1=O	?	-1.5	/	/	/	?
COc1ccc(N2CCN(C(CNC(=O)C(C)C)c3ccc4c(c3)OCO4)CC2)cc1 (centres undefined)	-15.8%	3.2	6.6%	-1.1%	-30.3%	0.3%
CC(=O)Nc1nc(-c2ccc3c(c2)CCN3C(=O)C2CC2)c(C)s1	1.3µM*	-5.4	-9.2%	24.3%	?	1.46µM*
O=C(NCc1nc2ccccc2[nH]1)C1=C[C@@H](C2CCCCC2)C[C@@H](OCc2ccc(CO)cc2)O1	?	13.9	?	?	?	?
O=C1CCCN1c1ccc(S(=O)(=O)Nc2ccc3c(c2)OCCO3)cc1	2.91µM*	-10.2	?	0.9%	-1.7%	3.26µM*
Cc1cc(C)c(-c2csc(NC(=O)/C=C/c3cccs3)n2)c(C)c1	18.4µM*	-14.1	?	?	?	?
O=C(CN1C(=O)/C(=C\c2ccccc2Cl)Sc2ccccc21)NCCCN1CCOCC1	?	?	-28.2%	18.4µM*	18.4µM*	?
